PubChem BioAssay (NCI)
This is part of a sample that, as a whole, favours compounds with a hit. Of some 79,000 tested, about 15% had one in any assay. Calls of active or inactive are those of the source. Cut-off read from the data, not from the text of the source: active = growth inhibition above about 70%; inactive = the rest.

Tests used:
[1] = NCI Yeast Anticancer Drug Screen. Data for the wt1 strain (AID 149);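 note: 0% = growth of vehicle-treated wt1 cultures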; conditions: S. cerevisiae wt1 strain (SPY 50644) growth inhibition, stronger effect = higher value
Outline: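 wt1 yeast, compound-treated; % growth inhibition vs vehicle control.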

[2] = NCI Yeast Anticancer Drug Screen. Data for the rad50EPP+ strain (AID 151);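 note: 0% = growth of vehicle-treated control cultures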; conditions: S. cerevisiae rad50 mutant strain, stronger effect = higher value
Outline: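 Yeast strain carrying rad50 alteration (rad50EPP+) exposed to compounds; growth inhibition measured relative to vehicle-treated controls.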

[3] = NCI Yeast Anticancer Drug Screen. Data for the rad50 strain (AID 155);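 note: 0% = growth of vehicle-only cultures of the same strain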; conditions: S. cerevisiae rad50 strain growth inhibition, stronger effect = higher value
Outline: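 Genetically altered yeast (DNA repair pathway); compound treatment; growth inhibition vs vehicle ctrl.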

[4] = NCI Yeast Anticancer Drug Screen. Data for the mec2-1 strain (AID 157); conditions: S. cerevisiae mec2-1 strain, stronger effect = higher value
Outline: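 mec2-1 yeast strain, carrying an alteration in DNA damage repair or cell cycle control, was exposed to compounds; growth inhibition was measured relative to vehicle-treated controls.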

[5] = NCI Yeast Anticancer Drug Screen. Data for the rad14 strain (AID 159);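 note: 0% = growth of vehicle-treated control cultures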; conditions: S. cerevisiae rad14 strain growth inhibition, stronger effect = higher value
Outline: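 Test compounds were applied to a repair-deficient yeast strain. Its growth was then compared with that of cultures given vehicle alone, and inhibition was expressed relative to those controls.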

[6] = NCI Yeast Anticancer Drug Screen. Data for the sgs1 mgt1 strain (AID 161);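 note: 0% = growth of cultures given vehicle only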; conditions: S. cerevisiae sgs1 mgt1 strain, stronger effect = higher value
Outline: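 Percent growth inhibition was derived by comparing compound-exposed mutant yeast with vehicle-exposed cultures. The strain carries alterations in DNA damage repair.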

[7] = NCI Yeast Anticancer Drug Screen. Data for the CLN2oe strain (AID 163);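 note: 0% = growth of vehicle-only control cultures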; conditions: S. cerevisiae CLN2oe strain, stronger effect = higher value
Outline: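 Yeast cells carrying a defined cell-cycle control alteration were exposed to test compounds. Growth inhibition was scored against vehicle-treated control cultures.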

[8] = NCI Yeast Anticancer Drug Screen. Data for the cln2 rad14 strain (AID 165);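 note: 0% = growth equal to vehicle treated cultures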; conditions: S. cerevisiae cln2 rad14 strain, stronger effect = higher value
Outline: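 Yeast carrying cln2 and rad14 alterations (cell cycle control and DNA damage repair) were exposed to compounds. Growth inhibition was measured against vehicle-treated controls.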

[9] = NCI Yeast Anticancer Drug Screen. Data for the bub3 strain (AID 167); conditions: S. cerevisiae bub3 mutant strain, stronger effect = higher value
Outline: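 Yeast carrying a defined mutation is treated with each compound, and growth is compared with that of vehicle-exposed cells to give inhibition.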

[10] = NCI Yeast Anticancer Drug Screen. Data for the wt2 strain (AID 169);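 note: 0% = growth of vehicle-treated yeast cultures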; conditions: S. cerevisiae wt2 strain growth inhibition, stronger effect = higher value
Outline: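 Yeast cells were exposed to test compounds, and growth inhibition was measured relative to vehicle-treated controls.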

[11] = NCI Yeast Anticancer Drug Screen. Data for the mlh1 strain (AID 171);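 note: 0% = growth of vehicle-treated control cultures of the same strain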; conditions: S. cerevisiae mlh1 strain growth inhibition, stronger effect = higher value
Outline: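 Yeast carrying a defined genetic alteration in DNA damage repair or cell cycle control were exposed to test compounds. Growth inhibition was measured relative to vehicle-treated controls.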

[12] = NCI Yeast Anticancer Drug Screen. Data for the sgs1 strain (AID 173);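 note: 0% = growth of vehicle-only control cultures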; conditions: S. cerevisiae sgs1 mutant, stronger effect = higher value
Outline: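 Yeast mutant strains carrying defined defects in DNA damage repair or cell cycle control were exposed to test compounds. Growth inhibition was scored against vehicle-treated controls.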

[13] = NCI Yeast Anticancer Drug Screen. Data for the mlh1 rad18 strain (AID 175); conditions: S. cerevisiae mlh1 rad18 strain growth inhibition, stronger effect = higher value
Outline: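 Growth inhibition of the yeast strain was measured after compound exposure and expressed relative to vehicle-treated controls. The strain carries defined defects in DNA damage repair.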

[14] = NCI Yeast Anticancer Drug Screen. Data for the rad18 strain (AID 177); conditions: S. cerevisiae rad18 mutant growth inhibition, stronger effect = higher value
Outline: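 Yeast carrying a defined DNA damage repair alteration were exposed to compounds. Growth inhibition was expressed relative to vehicle-treated controls.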

[15] = NCI Yeast Anticancer Drug Screen. Data for the mgt1 strain (AID 153); conditions: S. cerevisiae mgt1 mutant growth inhibition, stronger effect = higher value
Outline: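 Yeast mgt1 strain (DNA repair/cell-cycle alteration panel) exposed to compounds; growth inhibition measured relative to vehicle-treated controls.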

[16] = at 5.0 µM (retest, dose inferred, filed as 0.5)
[17] = at 50.0 µM (retest, dose inferred, filed as 5.0)

Measured: growth inhibition

Oc1ccc(Cc2nccc3cc(O)c(O)cc23)cc1O
inactive: [1]; at 1.2 µM -9% | [1]; at 3.7 µM 2% | [1]; at 11.0 µM 3% | [1]; at 33.0 µM 19% | [1]; at 100.0 µM 66% | [2]; at 1.2 µM 16% | [2]; at 3.7 µM 31% | [2]; at 11.0 µM 22% | [2]; at 33.0 µM 24% | [2]; at 100.0 µM 33% | [3]; at 1.2 µM 3% | [3]; at 3.7 µM -6% | [3]; [16] 47% | [3]; at 11.0 µM 7% | [3]; at 33.0 µM 11% | [3]; [17] 66% | [3]; at 50.0 µM 48.9% | [3]; at 100.0 µM 28% | [4]; at 1.2 µM 21% | [4]; at 3.7 µM 28% | [4]; [16] 46% | [4]; at 11.0 µM 33% | [4]; at 33.0 µM 47% | [4]; at 50.0 µM -25.4% | [5]; at 1.2 µM 0% | [5]; at 3.7 µM 14% | [5]; at 11.0 µM 10% | [5]; at 33.0 µM 22% | [5]; at 100.0 µM 51% | [6]; [16] -1% | [6]; [17] 35% | [6]; at 50.0 µM 16.4% | [7]; at 1.2 µM 14% | [7]; at 3.7 µM 11% | [7]; at 11.0 µM 24% | [7]; at 33.0 µM 27% | [7]; at 100.0 µM 55% | [8]; [16] 43% | [8]; [17] 63% | [8]; at 50.0 µM -42.5% | [9]; at 1.2 µM 34% | [9]; at 3.7 µM 46% | [9]; [16] 20% | [9]; at 11.0 µM 57% | [9]; at 33.0 µM 68% | [9]; [17] 59% | [9]; at 50.0 µM 28.6% | [10]; at 1.2 µM -9% | [10]; at 3.7 µM 16% | [10]; at 11.0 µM 31% | [10]; at 33.0 µM 41% | [11]; at 1.2 µM -2% | [11]; at 3.7 µM 11% | [11]; at 11.0 µM 18% | [11]; at 33.0 µM 32% | [11]; at 100.0 µM 65% | [12]; at 1.2 µM 40% | [12]; at 3.7 µM 37% | [12]; at 11.0 µM 42% | [12]; at 33.0 µM 52% | [13]; [16] 33% | [13]; [17] 66% | [13]; at 50.0 µM 53.1% | [14]; at 1.2 µM -10% | [14]; at 3.7 µM 4% | [14]; at 11.0 µM 14% | [14]; at 33.0 µM 5% | [14]; at 100.0 µM 14%
active: [4]; [17] 73% | [4]; at 100.0 µM 77% | [9]; at 100.0 µM 79% | [10]; at 100.0 µM 70% | [12]; at 100.0 µM 73%

COc1ccc2c(Cc3c4ccccc4cc4ccccc34)cncc2c1O
inactive: [1]; at 1.2 µM 2% | [1]; at 3.7 µM 4% | [1]; at 11.0 µM 12% | [1]; at 33.0 µM 56% | [2]; at 1.2 µM 4% | [2]; at 3.7 µM 18% | [2]; at 11.0 µM 41% | [2]; at 33.0 µM 68% | [15]; at 1.2 µM 3% | [15]; at 3.7 µM 6% | [15]; at 11.0 µM 11% | [15]; at 33.0 µM 42% | [3]; at 1.2 µM 4% | [3]; at 3.7 µM 6% | [3]; [16] 51% | [3]; at 11.0 µM 26% | [3]; at 33.0 µM 68% | [4]; at 1.2 µM 4% | [4]; at 3.7 µM 7% | [4]; [16] 19% | [4]; at 11.0 µM 12% | [4]; at 33.0 µM 33% | [6]; [16] 30% | [7]; at 1.2 µM 5% | [7]; at 3.7 µM 7% | [7]; at 11.0 µM 9% | [7]; at 33.0 µM 18% | [7]; at 100.0 µM 68% | [9]; at 1.2 µM 5% | [9]; at 3.7 µM 8% | [9]; [16] 8% | [9]; at 11.0 µM 19% | [9]; at 33.0 µM 45% | [10]; at 1.2 µM 1% | [10]; at 3.7 µM 4% | [10]; at 11.0 µM 18% | [11]; at 1.2 µM 4% | [11]; at 3.7 µM 7% | [11]; at 11.0 µM 15% | [11]; at 33.0 µM 60% | [12]; at 1.2 µM 2% | [12]; at 3.7 µM 8% | [12]; at 11.0 µM 36% | [14]; at 1.2 µM 9% | [14]; at 3.7 µM 4% | [14]; at 11.0 µM 25%
active: [1]; at 100.0 µM 93% | [2]; at 100.0 µM 80% | [15]; at 100.0 µM 93% | [3]; [17] 98% | [3]; at 50.0 µM 93.9% | [3]; at 100.0 µM 90% | [4]; [17] 97% | [4]; at 50.0 µM 91.5% | [4]; at 100.0 µM 86% | [6]; [17] 95% | [6]; at 50.0 µM 92.8% | [9]; [17] 97% | [9]; at 50.0 µM 87.7% | [9]; at 100.0 µM 85% | [10]; at 33.0 µM 91% | [10]; at 100.0 µM 93% | [11]; at 100.0 µM 91% | [12]; at 33.0 µM 89% | [12]; at 100.0 µM 91% | [13]; [16] 80% | [13]; [17] 97% | [13]; at 50.0 µM 95.6% | [14]; at 33.0 µM 86% | [14]; at 100.0 µM 88%
